Screening data (PubChem)
Shiga inhibitor – inhibitors of Shiga toxin in Vero cells; Vero cells, Shiga toxin protein synthesis inhibition reporter; AID 2315; 9.2% of 290,000 active; inhibition, % at 38.7 µM; in the data active = inhibition mostly above about 28%, no sharp cut-off; inactive = mostly below about 43%
Cycloheximide cs – counter-screen hit for Shiga toxin inhibitors, cycloheximide. 12% of 300,000 active. cell reporter, cycloheximide protein synthesis inhibition counterscreen. AID 2314. max response, %; in the data active = max response mostly above about 13%, no sharp cut-off; inactive = mostly below about 14%; also: read at 38.3 µM for the half of the compounds with a filed dose
Pf growth 48h – inhibits P. falciparum growth in the first generation, 48 h; P. falciparum luciferase growth in erythrocytes, 48 h; Potency, µM (top dose mostly 28.7 µM), hits mostly inhibitors; 5.9% of 310,000 active
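Growth was read as firefly luciferase luminescence after a 48 h, 37 C, 5% CO2 exposure of compounds to reporter-bearing P. falciparum cultures (0.1% parasitemia, 2% hematocrit final) in Albumax-supplemented RPMI 1640.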
NS1 function inh – influenza NS1 inhibition; AID 2326; Potency, µM (highest dose often 46.1 µM); 0.4% of 270,000 active; calls by dose curve; also: actives are rising curves; nearly all actives have a fitted effect of over 50% in size
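Growth recovery, yeast-based: influenza A NS1 expressed in S. cerevisiae causes slow growth, and suppressors are detected by OD600. The parent strain without NS1 is used as positive control.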
Pf growth 96h – inhibits malaria parasite growth, 96 h; AID 504834; P. falciparum luciferase reporter growth, 96 h; Potency, µM (titrated, usually from 28.7 µM), usual class: inhibitors; 6.9% of 320,000 active
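Two-generation exposure (96 h) targets delayed-death phenotype. Reporter parasites carrying integrated firefly luciferase, in red cells at 2% hematocrit and 0.05% parasitemia final, kept at 37 C, 5% CO2; luminescence loss indicates inhibition.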
Each line names hits and unclear results; the compound was inactive in the other large screens. Hits are enriched below; roughly 21% of the tested compounds scored in any of these assays. Unless noted, calls follow the shape of the dose curve; as a rule, active = well fitted inhibition curve with a large enough effect; inconclusive = small, poorly fitted or top-dose-only effect, or another doubt; inactive = no such curve, though single readings can be large or run the other way.

CCc1nnc(NC(=O)CCC(=O)N2CCN(Cc3ccc(OC)c(F)c3)CC2)s1	Pf growth 96h inconclusive
O=C(COC(=O)/C=C/c1ccc(Cl)cc1Cl)Nc1ccc2c(c1)OCCO2	Pf growth 96h 2.9µM
N/C(=N\c1nc2ccccc2o1)NC(=O)c1ccccc1NC(=O)c1ccccc1	Pf growth 48h inconclusive
C/C(=N/NC(=O)c1ccccn1)c1ccc(O)cc1	Shiga inhibitor 60, Cycloheximide cs 32
O=C(Nc1ccccc1Oc1cccnc1)C1CCCN(Cc2ccccc2O)C1 (stereo not given)	Pf growth 48h 13µM
Cc1nc(NC(=O)c2ccccc2)sc1C1(C)CC(c2ccccc2F)=NO1 (stereo not given)	Shiga inhibitor 60, Cycloheximide cs 43, Pf growth 48h inconclusive, NS1 function inh inconclusive, Pf growth 96h inconclusive
Nc1nnnn1CC(=O)OCc1cccc(Br)c1	none (no result: Pf growth 96h)
O=C(COc1ccc(F)cc1Br)NCc1ccccn1	Shiga inhibitor 61, Cycloheximide cs 48
CCc1ccc(N2C(=O)NC(=O)/C(=C/c3cccn3CCOc3ccc(C(C)CC)cc3)C2=O)cc1 (stereo not given)	Shiga inhibitor 121, Cycloheximide cs 77
Cc1ccc(S(=O)(=O)N2CCCC2=O)c(C)c1N(C)S(C)(=O)=O	Pf growth 96h 8.3µM
O=C(NC(Cc1c[nH]c2ccccc12)C(=O)NCc1ccc(F)cc1)OCc1ccccc1 (stereo not given)	none
CCN(CC)C(=O)CSc1nc2ccccc2c(=O)n1CC1CCCCC1	Pf growth 48h 4.1µM, Pf growth 96h inconclusive
Cc1cc(C)n(-c2nc(NCCCN(C)C)c3c4c(sc3n2)CCCC4)n1	Pf growth 48h 12µM
CS(=O)(=O)C1=NSC2=NC(=O)/C(=C\c3ccc(OC(=O)c4ccco4)cc3)C(=N)N21	none
COc1ccc(N/N=C(\C#N)C(N)=O)cc1	Cycloheximide cs 13
Cc1cccc(NC(=O)NNC(=O)c2cc3ccccc3cc2O)c1C	none (no result: NS1 function inh)
CCc1nnc(NC(=O)CCC(=O)NC2CCCCCC2)s1	none
C/C(=N\NC(=O)c1cc(C)oc1C)c1ccc2ccccc2c1	none
OC1(c2cccc(C(F)(F)F)c2)CCN(c2ncnc3c2[nH]c2ccc(F)cc23)CC1	none
O=C(Nc1ccccc1)c1cccc(N2C(=O)C3C4CC(C(Br)C4Br)C3C2=O)c1 (stereo not given)	Pf growth 48h 1.47µM, Pf growth 96h inconclusive
O=C(CN(CC1CCCO1)C(=O)CNS(=O)(=O)c1ccc(Cl)cc1)NC1CCCC1 (stereo not given)	none
Cc1cc(C)n2nc(-c3ccc(F)cc3)nc2n1	Cycloheximide cs 24.1, Pf growth 96h inconclusive
O=C(CCCOc1ccc(Cl)cc1Cl)Nc1ccc(O)cc1C(=O)O	none
O=C(O)c1cccc(SSc2cccc(C(=O)O)c2)c1	none (no result: Shiga inhibitor, Cycloheximide cs, Pf growth 48h, Pf growth 96h)
COc1ccc2[nH]cc(C(=O)CN3CCN(C/C=C/c4ccccc4)CC3)c2c1	Pf growth 48h 12µM, Pf growth 96h 10µM
Cc1cc(Br)ccc1OCCCCN1CCCCC1	Pf growth 48h inconclusive
O=C(COC(=O)c1ccc(N2CCCC2=O)cc1)c1ccccc1	Shiga inhibitor 83, Cycloheximide cs 31
NC(=O)C1CCN(C(=O)CCNS(=O)(=O)c2ccccc2F)CC1	none (no result: Shiga inhibitor, Cycloheximide cs, NS1 function inh)
CC1CCN(C(=O)COC(=O)c2cc3ccccc3cc2O)CC1	Cycloheximide cs 42
O=C1CCS/C(=N\N=C\c2ccc(Cl)cc2Cl)N1	Cycloheximide cs 16
CC(C)c1nc2ccc(Br)cn2c1NC1CCCC1	Pf growth 48h inconclusive
COc1ccc(CNC(=O)C2CCN(C(=O)c3ccc(-c4ccccc4)cc3)CC2)cc1	none
CCOC(=O)c1sc(NC(=O)c2cc3c(s2)CCC(C)C3)nc1C (stereo not given)	none (no result: Pf growth 48h)
CC1C(=O)Nc2ccccc2N1C(=O)c1cccc(C(F)(F)F)c1 (stereo not given)	Pf growth 96h inconclusive
CC(=O)NCc1ccc(S(=O)(=O)N2CCN(S(=O)(=O)c3ccc4ccccc4c3)CC2)cc1	none (no result: Shiga inhibitor, Cycloheximide cs, NS1 function inh)
O=C(NCCOc1ccccc1)c1ccccc1Cl	Shiga inhibitor 55, Cycloheximide cs 43
CC12CC3CC(C)(C1)CC(C(=O)N1CCCC1)(C3)C2	Pf growth 48h inconclusive, Pf growth 96h 12µM
O=c1cc(-c2ccc3c(c2)OCO3)oc2ccccc12	Cycloheximide cs 21, Pf growth 96h inconclusive
COC(=O)c1ccc(CO/N=C2\CCCc3nonc32)cc1	Cycloheximide cs 44.0 (no result: NS1 function inh)
C[C@H]1COc2c(C3(N)CC3)c(F)cc3c(=O)c(C(=O)O)cn1c23	Pf growth 96h inconclusive (no result: NS1 function inh)
Cc1ccc(CSCC(=O)N2CCOCC2)cc1	Cycloheximide cs 20 (no result: Pf growth 48h)
Nc1cccc2cc(S(=O)(=O)Nc3ccc(C(=O)O)cc3)ccc12	none (no result: Shiga inhibitor, Cycloheximide cs, Pf growth 48h, Pf growth 96h)
CS(=O)(=O)N(CC(=O)N1CCN(Cc2ccccc2)CC1)c1ccccc1Br	Pf growth 96h inconclusive
Cc1ccc2oc(=O)cc(CN3CCC(C)CC3)c2c1	Pf growth 48h inconclusive, Pf growth 96h 5.86µM
CC(Sc1nnnn1C)C(=O)Nc1ccc(N2CCOCC2)cc1 (stereo not given)	none
CCOc1ccc(N(CC(=O)NCc2ccccc2Cl)S(=O)(=O)c2c(C)noc2C)cc1	Pf growth 48h 13µM, Pf growth 96h inconclusive
O=C(Nc1ccc(S(=O)(=O)Nc2ccccc2)cc1)C1COc2ccccc2O1 (stereo not given)	Pf growth 48h inconclusive, Pf growth 96h 0.47µM
Cc1ccc(C(C(=O)NCc2ccc(F)cc2)N(Cc2ccco2)C(=O)c2snc(C(N)=O)c2N)o1 (stereo not given)	none
O=S(=O)(NN1CCOCC1)c1cc(Cl)cc(Cl)c1O	Pf growth 96h 1.65µM
O=C(Nc1ccc(Cl)cc1)c1ccc2nsnc2c1	Shiga inhibitor 97, Cycloheximide cs 35 (no result: NS1 function inh)
COc1ccccc1NC(=O)c1ccc2c(c1)N(CC#N)C(=O)C(C)(C)O2	Pf growth 96h 12µM
Cc1cccc(Nc2nnc(SCC(=O)N(C)C3CCS(=O)(=O)C3)s2)c1C (stereo not given)	Pf growth 48h inconclusive, Pf growth 96h 2.9µM
O=C(Nc1ccc2[nH]ccc2c1)c1ccccc1	Cycloheximide cs 27
CCn1c(=O)c2c(nc3n2CCCN3Cc2ccccc2)n(C)c1=O	Pf growth 48h inconclusive
C=Cc1cc2c(s1)c1cnn(Cc3ccccc3F)c(=O)c1n2C	none (no result: Pf growth 48h, NS1 function inh, Pf growth 96h)
Cn1nnc(NC(=O)c2ccccc2F)n1	none
Cc1cccc(NS(=O)(=O)c2cccc(C(=O)N3CCN(C/C=C/c4ccccc4)CC3)c2)c1	Pf growth 48h 12µM, Pf growth 96h 10µM (no result: Shiga inhibitor, Cycloheximide cs, NS1 function inh)
c1cncc(C2Nc3ccccc3-c3nc4ccccc4n32)c1 (stereo not given)	Shiga inhibitor 29, Cycloheximide cs 30 (no result: Pf growth 48h)
CCOC(=O)C1=C(C)N(CCCC(=O)O)C(=O)NC1c1ccccc1OS(=O)(=O)c1ccc(C)cc1 (stereo not given)	Pf growth 96h inconclusive
Nc1ccccc1NC1=CC(=O)CC(c2ccco2)C1 (stereo not given)	Shiga inhibitor 72, Cycloheximide cs 47, Pf growth 48h inconclusive (no result: Pf growth 96h)
